Test results as given in PubChem BioAssay AID1159580 (chemical genetic matrix, 2015).
The whole screen tested about 5,500 compounds, of which about 2,000 (36%) were called active. Not shown: some 18% with an inconclusive outcome. The list shows a part of the results. A number with no mark means an inactive call. Cut-off read from the data, not from the text of the source: active = normalized growth mostly below about 0.91 (no sharp cut-off); inconclusive = no clear call, values can overlap the other calls; inactive = mostly above about 0.92.

Assay: chemical genetic growth profiling, strain panel (AID 1159580);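 note: tested at 20 µM; growth read once vehicle control cultures reached saturation at 30 °C; 1 = growth at the plate median or of vehicle wells; lower values mean less growth of the strain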
Conditions: S. cerevisiae deletion strains, growth OD

Molecule `CCOC(=O)/C(C#N)=C/N=C(N/N=C\c1c(Cl)cccc1Cl)SC` has a normalized growth (locus YAL013W, strain DEP1, active compounds read low) of 0.98, a normalized growth (locus YBR229C, strain ROT2, active compounds read low) of 1.02 and a normalized growth (locus YCL061C, strain MRC1, active compounds read low) of 1.06. The normalized growth (locus YDL101C, strain DUN1, active compounds read low) was 1.04, the normalized growth (locus YDR150W, strain NUM1, active compounds read low) was 1.03 and the normalized growth (locus YEL061C, strain CIN8, active compounds read low) was 0.8 (active). The normalized growth (locus YGR078C, strain PAC10, active compounds read low) was 0.996, the normalized growth (locus YHR030C, strain SLT2, active compounds read low) was 0.687 (active) and the normalized growth (locus YHR087W, strain rtc3, active compounds read low) was 1.01. The normalized growth (locus YJL187C, strain SWE1, active compounds read low) was 0.998, the normalized growth (locus YJR043C, strain POL32, active compounds read low) was 1.04 and the normalized growth (locus YJR075W, strain HOC1, active compounds read low) was 1.02. The normalized growth (locus YKL190W, strain CNB1, active compounds read low) was 0.926 (active), the normalized growth (locus YLR039C, strain RIC1, active compounds read low) was 0.771 (active) and the normalized growth (locus YLR058C, strain SHM2 (second series), active compounds read low) was 0.989. The normalized growth (locus YLR085C, strain ARP6, active compounds read low) was 0.845, the normalized growth (locus YLR262C, strain YPT6, active compounds read low) was 0.796 (active) and the normalized growth (locus YML094W, strain GIM5, active compounds read low) was 0.901. It also gave a normalized growth (locus YMR219W, strain ESC1, active compounds read low) of 1.01, a normalized growth (locus YMR263W, strain SAP30, active compounds read low) of 1.01 and a normalized growth (locus YMR307W, strain GAS1, active compounds read low) of 0.799. The normalized growth (locus YNL153C, strain GIM3, active compounds read low) was 1.03, the normalized growth (locus YNL298W, strain CLA4 (second series), active compounds read low) was 0.795 (active) and the normalized growth (locus YNL322C, strain KRE1, active compounds read low) was 0.968. For the same molecule, the normalized growth (locus YNR030W, strain Alg12, active compounds read low) was 0.863 (active), the normalized growth (locus YPL055C, strain LGE1, active compounds read low) was 0.956 and the normalized growth (locus YPL241C, strain CIN2, active compounds read low) was 0.764 (active). The normalized growth (locus YPR135W, strain CTF4, active compounds read low) was 0.795.
